Measured values from PubChem BioAssay (NCI).
The panel holds about 83,000 compounds, 20% with a hit somewhere; the sample as a whole holds those more often.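 Method: cells in 96-well plates; compound added at one concentration; 48 h incubation; percent growth measured; values under 10 scored active.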 Values without a mark were called inactive. The source made the active and inactive calls.

Experiments:
Assay in all cases: NCI-60 one-dose screen, 48 h (100 = growth as untreated, 0 = no growth, -100 = all killed)
Conditions in all cases: 10 µM unless noted
NCI-H23 lung = tested on: NCI-H23 lung
NCI-H226 lung = tested on: NCI-H226 lung
NCI-H322M lung = tested on: NCI-H322M lung
HOP-62 NSCLC = tested on: HOP-62 NSCLC
NCI-H460 lung = tested on: NCI-H460 lung
HOP-92 NSCLC = tested on: HOP-92 NSCLC
NCI-H522 lung = tested on: NCI-H522 lung
A549/ATCC NSCLC = tested on: A549/ATCC NSCLC
786-0 renal = tested on: 786-0 renal
COLO 205 colon = tested on: COLO 205 colon
DU-145 prostate = tested on: DU-145 prostate
K-562 leukemia = tested on: K-562 leukemia
MALME-3M melanoma = tested on: MALME-3M melanoma
MDA-MB-231 breast = tested on: MDA-MB-231 breast
RXF 393 renal = tested on: RXF 393 renal
SF-268 CNS = tested on: SF-268 CNS
SF-295 CNS = tested on: SF-295 CNS
SF-539 CNS = tested on: SF-539 CNS
UACC-257 melanoma = tested on: UACC-257 melanoma
M14 melanoma = tested on: M14 melanoma

SMILES	growth (NCI-H23 lung)	growth (NCI-H226 lung)	growth (NCI-H322M lung)	growth (HOP-62 NSCLC)	growth (NCI-H460 lung)	growth (HOP-92 NSCLC)	growth (NCI-H522 lung)	growth (A549/ATCC NSCLC)	growth (786-0 renal)	growth (COLO 205 colon)	growth (DU-145 prostate)	growth (K-562 leukemia)	growth (MALME-3M melanoma)	growth (MDA-MB-231 breast)	growth (RXF 393 renal)	growth (SF-268 CNS)	growth (SF-295 CNS)	growth (SF-539 CNS)	growth (UACC-257 melanoma)	growth (M14 melanoma)
C/C(=N\Nc1ccc([N+](=O)[O-])cc1[N+](=O)[O-])c1ccc(Br)cc1	103%	96.6%	106%	108%	99.2%	94.5%	85.5%	84.8%	99.4%	104%	103%	98.7%	107%	91.5%	106%	97.2%	94.4%	106%	87.9%	–
O=C(Nc1ccccc1)c1ccco1	96.2%	99.1%	101%	101%	108%	98.8%	100%	97.9%	92.8%	115%	112%	93.7%	92.9%	112%	123%	117%	103%	102%	107%	–
C=CCc1cc(OC)c(OC)c(OC)c1	95.6%	104%	117%	104%	97.1%	108%	101%	96.2%	108%	108%	102%	105%	109%	99%	103%	95.3%	113%	114%	99.1%	–
O=Cc1ccc(O)c(O)c1	100%	95.9%	104%	97.1%	98.9%	84.9%	84.3%	89.4%	101%	95.4%	94.9%	103%	108%	99.7%	88.3%	74.1%	103%	81.9%	93.7%	94.5%
O=S(=O)(O)C(C(I)I)S(=O)(=O)O	95.4%	98.7%	107%	109%	105%	106%	108%	104%	110%	110%	106%	105%	107%	126%	104%	100%	113%	99.8%	102%	109%
CC(=O)c1cc(O)ccc1O	92.9%	98%	97.4%	89.3%	108%	58.9%	100%	103%	94.5%	123%	114%	91.7%	111%	96.6%	88.8%	109%	104%	92.5%	104%	101%
Nc1ccn(C2CC(N)C(CO)O2)c(=O)n1 (configuration not stated)	80.1%	85.1%	96.6%	69.1%	34.5%	95.7%	77.9%	75.6%	94.1%	97.7%	51.2%	83.9%	79.2%	94.4%	128%	102%	82.4%	76.3%	96%	66.2%
CC(=O)Nc1ccc(C(=O)c2ccc(S(=O)(=O)Nc3ccccc3)cc2)cc1	231%	102%	73.2%	100%	97.8%	74.2%	84.4%	81.3%	156%	92.4%	117%	112%	99.5%	88.1%	100%	104%	109%	94.7%	69.6%	91.8%
Nc1c(O)c(S(=O)(=O)O)c(O)c2c1C(=O)c1ccccc1C2=O	21.5%	41.2%	39%	42.6%	8.34% (active)	14.4%	7.56% (active)	19%	59.6%	6.29% (active)	21.4%	22.1%	-0.703% (active)	42.3%	75.3%	45.9%	12.8%	61.6%	1.57% (active)	35%
O=C(O)CSCC(=O)Nc1cc(C(F)(F)F)ccc1Cl	111%	109%	103%	105%	134%	104%	99.9%	106%	107%	121%	128%	102%	105%	112%	128%	94.5%	103%	101%	103%	103%
Cc1cc(=O)n(Nc2ccccc2)c(O)c1C#N	97.4%	94%	92.4%	86%	105%	102%	100%	106%	101%	104%	109%	92.5%	105%	103%	124%	102%	101%	104%	116%	99.4%
COc1c(CNC(=O)CCl)cc2[nH]c(C)cc2c1CNC(=O)CCl	57.2%	69.4%	67.4%	70.4%	31.5%	107%	-2.03% (active)	56.4%	68%	54.8%	65.8%	63.5%	82%	87.7%	60.8%	59.4%	64.7%	72.3%	51.9%	47.3%
Cc1ccc(S(=O)(=O)NC(=O)NCCSSCCNC(=O)NS(=O)(=O)c2ccc(C)cc2)cc1	102%	91%	101%	105%	103%	92.2%	94.9%	100%	104%	129%	110%	103%	97.3%	116%	102%	102%	95.3%	87.5%	89.1%	111%
NC(=S)N/N=C/c1ccc(Cl)cc1	98.1%	97.5%	104%	113%	106%	91%	87.8%	106%	104%	131%	120%	92.8%	109%	111%	97.4%	109%	97.4%	106%	91.7%	108%
O=C(OC1CCCC1)c1ccccc1Cl	106%	104%	99.7%	97.1%	101%	96.2%	93.1%	105%	101%	107%	109%	106%	102%	97.3%	112%	104%	100%	98.6%	109%	101%
Cc1[nH]c(=S)[nH]c(=O)c1C	101%	99.7%	114%	107%	109%	125%	95.4%	94.3%	106%	115%	110%	99.7%	109%	105%	115%	108%	103%	103%	92.9%	109%
CN=S(=O)(OCCCCCOS(=O)(=NC)c1ccc(C)cc1)c1ccc(C)cc1 (configuration not stated)	89.1%	86%	101%	101%	55.7%	59.2%	116%	119%	99.3%	113%	85.7%	70.4%	100%	97.2%	123%	99%	91.6%	90.7%	124%	96.9%
